Screening results deposited in PubChem by National Center for Advancing Translational Sciences (NCATS).
Sampled rows, rich in hits. Any-hit rate of the full collection: about 11%.
VACV Venus inh = inhibitors of vaccinia virus (Venus reporter); Vaccinia virus Venus reporter expression, fluorescence; Potency, µM (top dose mostly 36.5 µM), hits mostly inhibitors; 330,000 tested, 0.46% active; AID 720580; calls by dose curve; tested in A549 cells; note: nearly all actives have a fitted effect of over 30% in size
NS1 inh = inhibitors of influenza NS1 protein function | 270,000 tested, 0.4% active | Potency, µM (titrated, usually from 46.1 µM); calls by dose curve; note: actives are rising curves; nearly all actives have a fitted effect of over 50% in size
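Read-out: OD600 growth recovery of NS1-expressing budding yeast. Cells grown overnight at 30C in -URA glucose medium, washed, resuspended and diluted 1:100 in 2% galactose assay medium, pH 6.0. Same strain lacking NS1 served as positive control.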
VACV mCherry inh = inhibitors of vaccinia virus infection (mCherry reporter signal); Vaccinia virus mCherry reporter infection, fluorescence; Potency, µM (highest dose often 36.5 µM), usual class: inhibitors; 310,000 tested, 0.63% active; calls by dose curve; tested in A549 cells; note: nearly all actives have a fitted effect of over 35% in size
Pf growth 96h = P. falciparum growth inhibition at 96 hours | P. falciparum luciferase reporter growth, 96 h | Potency, µM (top dose mostly 28.7 µM), most hits filed as inhibitors | 320,000 tested, 6.9% active | AID 504834
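Delayed-death screen, second-generation endpoint: infected erythrocytes, 2% hematocrit, 0.05% parasitemia final; 96 hours at 37 C, 5% CO2; luciferase detection reagent; luminescence decrease equals reduced growth.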
HCV inhibitor = blocks hepatitis C virus; 340,000 tested, 3.4% active; Potency, µM (highest dose often 41.8 µM), actives largely listed as inhibitors; Huh7.5.1 HCVcc-Cre infection, luciferase reporter, 44 h
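Seed cells (1,000/well) for 4 h; treat with compound and infect with HCVcc-Cre, moi about 0.5. Incubate 44 h, then detect luciferase activity.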
Pf growth 48h = P. falciparum growth inhibition at 48 hours (one generation); P. falciparum luciferase growth in erythrocytes, 48 h; Potency, µM (highest dose often 28.7 µM), actives largely listed as inhibitors; 310,000 tested, 5.9% active; AID 504832
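Growth was read as firefly luciferase luminescence after a 48 h, 37 C, 5% CO2 exposure of compounds to reporter-bearing P. falciparum cultures (0.1% parasitemia, 2% hematocrit final) in Albumax-supplemented RPMI 1640.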
Hits are given with their value; – = inactive; ? = inconclusive; · = not tested or not shown; [ ] = another dose, or the depositor's remark. Unless noted, calls come from the whole dose curve; as a rule, active = well fitted inhibition curve with a large enough effect; inconclusive = small, poorly fitted or top-dose-only effect, or another doubt; inactive = no such curve, though single readings can be large or run the other way.

SMILES | VACV Venus inh | NS1 inh | VACV mCherry inh | Pf growth 96h | HCV inhibitor | Pf growth 48h
Cc1ccccc1N(C(=O)c1snc(C(N)=O)c1N)C(C(=O)NCc1ccccc1)c1ccc(O)cc1 (stereo not drawn) | – | – | – | – | 5.6µM | ?
CCOC(=O)c1cnc(-n2nc(C)cc2C)nc1Oc1ccc(C#N)cc1 | – | – | – | – | – | –
CCCC(c1nnnn1C1CCCCC1)N1CCN(C(=O)c2ccco2)CC1 (stereo not drawn) | – | – | – | – | – | 3.7µM
COC(=O)CSc1nsc(SCC(=O)OC)c1C#N | – | – | – | –[5.75 µM] | – | –
CCOC(=O)Nc1ccc2nc(Sc3ccc(Cl)cc3)sc2c1 | ? | – | ? | 15µM | 14µM | 9.3µM
COc1ccc(CCn2nnnc2C(CC(C)C)N2CCN(c3ncccn3)CC2)cc1OC (stereo not drawn) | – | – | – | – | – | ·
COc1ccc(C2(CNC(=O)/C=C/c3ccco3)CCCC2)cc1OC | · | – | · | ? | – | 6.57µM
CC(C)(O)C(Cl)(Cl)Cl | · | · | · | 1.69µM | · | 2.69µM
Cc1cc(C)nc(N2N=C(C(F)(F)F)CC2=O)n1 | · | – | · | – | – | –
Cc1c(-c2ccccc2)sc(N)c1C(=O)N1CCOCC1 | – | – | – | – | – | 13.1µM
CCC(=O)N1CCc2cc(Br)cc(S(=O)(=O)NCc3ccccc3)c21 | – | · | – | · | · | ·
CCOC(=O)N1CC=C2C(C#N)=C(N)C(C#N)(C#N)[C@H](c3cccs3)C2C1 (stereo partly drawn) | – | – | – | ? | – | ?
C/C(CC(=O)Nc1cccc2c1CCCC2)=N\NC(=O)c1cccc2ccccc12 | – | – | – | 13µM | – | –
Cc1cccc(C)c1Oc1nc(-c2ccccc2)ncc1S(=O)(=O)c1ccccc1 | – | – | · | ? | – | 2.08µM
CCOC(=O)c1ccc(Nc2nnc(C(C)(C)C)c(=O)[nH]2)cc1 | ? | – | ? | ? | – | 5.22µM
COc1ccccc1CC(=O)N1CCN(c2ccc([N+](=O)[O-])cc2)CC1 | · | – | · | – | 6.31µM | –
CC(=O)OC(C(=O)NCc1ccco1)c1cccnc1 (stereo not drawn) | – | – | – | · | – | –
COc1cc(/C=N\NC(C)=O)ccc1OC/C=C/c1ccccc1 | – | – | ? | ? | – | ?
CCn1cc2nc(SCC(=O)Nc3ccccc3F)n(Cc3ccc(C)cc3)c(=O)c2n1 | – | · | – | · | · | ·
Cn1c(SCC(=O)N2CCCCCC2)nc2c(c1=O)SCC2 | · | – | · | 4.65µM | – | –
N=c1c2ccccc2nnn1-c1ccc(C(F)(F)F)cc1 | – | · | – | ? | – | 0.29µM
C#CC1(NC(=O)N(C)C)CCCCC1 | – | – | – | – | – | –
O=C(c1ccc(Cn2c(=O)[nH]c3ccccc3c2=O)cc1)N1CCN(c2ccc(Cl)cc2)CC1 | · | – | · | ? | 11.2µM | ?
CCn1cnc2sc(C(=O)Oc3ccc(Br)cc3)c(C)c2c1=O | – | · | – | 2.9µM | – | –
COc1cc(OC)c(NC(=O)c2ccc(F)cc2)cc1Cl | – | – | – | – | – | –
SMILES | VACV Venus inh | NS1 inh | VACV mCherry inh | Pf growth 96h | HCV inhibitor | Pf growth 48h
COc1ccc(S[C@@H](CCN2CC[C@H](C)CCC2=O)c2ccccc2)cc1 | – | · | – | ? | ? | 8.3µM
O=C(CSc1nnc(CNC(=O)c2ccco2)o1)Nc1ccccc1 | · | · | · | – | – | –
O=S(=O)(Nc1cccc(Br)c1)c1cccc2nsnc12 | – | – | – | ? | – | –
CCCC(=O)Nc1nnc(CC(=O)N2CCCC2)s1 | – | – | – | · | – | ?
O=C(NCc1ccc(F)c(F)c1)C1CCC(=O)N(CCc2ccccc2)C1 (stereo not drawn) | · | – | · | ? | – | –
Cc1cc(=S)c2ccccc2[nH]1 | – | – | – | – | – | –
O=C(CN1C(=O)COc2ccccc21)NCCN1CCC(Cc2ccccc2)CC1 | – | – | – | ? | 22µM | ·
CCOc1ccc(CCNC(=O)CN2C(=O)COc3ccc(S(=O)(=O)N4CCCCCC4)cc32)cc1 | – | · | – | · | · | ·
Cn1nnnc1SCC(=O)Nc1ccccc1-c1ccccc1 | – | – | · | ? | – | –
CCc1ccc[n+](-c2[nH]c(=O)sc2/C=N/N=C(\[O-])c2cccnc2)c1 | – | – | – | – | – | –
CSc1ccc(CNC(=O)Cn2nc(C)c3c(C)n(-c4ccc(C)cc4)nc3c2=O)cc1 | · | – | · | 2.6µM | – | –
CCCOC(=O)c1cc(NC(=O)/C=C/c2ccccc2)ccc1O | · | – | · | 10.4µM | · | ?
COc1cc(N)c(Cc2nccc3cc(OC)c(OC)cc23)cc1OC | – | – | ? | 6.6µM | – | ?
Cc1ccnc2c1ccc1cccnc12 | ? | · | 4.5µM | 0.83µM | 2.2µM | 1.2µM
CCOC(=O)c1c(S(=O)(=O)N2CCCC(C(=O)N3CCN(c4ccccc4)CC3)C2)c(C)n(C)c1C (stereo not drawn) | – | · | – | · | · | ·
O=C(N/N=C/c1ccc(Cl)c([N+](=O)[O-])c1)c1ccc2nc[nH]c2c1 | – | – | – | ? | – | 3.3µM
COc1ccc(/C=C2\SC(=S)N(CCC(=O)NCCCN3CCOCC3)C2=O)cc1 | ? | – | ? | – | – | ?
NC(=O)C1CCN(C(=O)c2ccc3nc(N4CCCCC4)sc3c2)CC1 | – | – | – | – | – | –
CC(C)(C)OC(=O)NCCCC[C@H](NC(=O)c1nc[nH]c1C(=O)N1CCN(c2ccccc2)CC1)C(=O)OC(C)(C)C | ? | – | – | 13.1µM | ? | 11.7µM
COc1ccccc1C(=O)NCCC(=O)Nc1ccc(S(=O)(=O)N2CCCC(C)C2)cc1 (stereo not drawn) | · | · | · | ? | ? | 14.7µM
Cc1c(C(=O)N(Cc2nccn2C)C(C)C)oc2c(F)cccc12 | – | – | – | – | – | ?
CC(=O)NC(CCS(C)(=O)=O)C(=O)Nc1ccc(Oc2ccccc2)cc1 (stereo not drawn) | – | – | – | – | – | –
CN(Cc1nccs1)C(=O)CC1C(=O)NCCN1Cc1ccc(-c2ccccc2)cc1 (stereo not drawn) | –[7.34 µM] | – | –[7.34 µM] | – | – | –
O=C1C=C(Nc2ccc(Cl)cc2Cl)CC(c2ccco2)C1 (stereo not drawn) | – | · | – | ? | – | –
COc1ccc(OC)c(C(c2nnnn2Cc2ccco2)N2CCN(C)CC2)c1 (stereo not drawn) | · | – | · | ? | – | –
